Measured values: PubChem BioAssay (NCATS)
Records with an inconclusive call do not appear. Unmarked numbers belong to inactive results. Activity calls are given as the source filed them. Calls come from the whole dose curve; as a rule, active = well fitted cell-killing curve with a large enough effect; inconclusive = small, poorly fitted or top-dose-only effect, or effect the other way; inactive = flat fitted curve, though single readings scatter.
% is set by controls: 0 for no effect and ±100 for the full control effect; potency is the fitted concentration of half-maximal effect.

These molecules were tested on CAOV3 (assay: Primary qHTS to identify gynecologic anti-cancer compounds using libraries of approved drugs and bioactive compounds (AID 1345084; note: nearly all actives have a fitted effect of over 55% in size)). Conditions: Gynecologic cancer cell panel viability, ATPlite luminescence, 48 h; series mostly up to 57.5 µM; activity change, negative = cytotoxicity: at the top concentration.
Description: National Center for Advancing Translational Sciences [NCATS] Assay Overview: Chemotherapeutic drug responses vary from cancer to cancer and from patient to patient. These variations could be caused by a number of factors including patient genomic background, tumor mutations, tumor heterogeneity, and aspects of drug treatment. Chemotherapeutic drug resistance is also a common issue and can lead to ineffective treatment and patient death. Here we have profiled the cell killing effects of thousands of compounds to characterize the responses in three gynecological cancers, identify cancer-selective compounds, and understand the diversity of responses to these compounds from pan-cancer suppressors to single cell line selective compounds. In this assay, we screened a 7,914 compound drug library that included approved drug and bioactive compounds in six ovarian, three cervical, and […] placental cancer cell lines using the ATPlite assay for cell viability. […] The cervical cancer cell lines included HeLa, Ca Ski, and C-33 A. The placental cancer cell lines included JEG-3. HEK 293T cells were used as the control cell line to determine the selectivity index. ATPlite is a luminescence based assay reliant on the conversion of a luciferase substrate to light in the presence of ATP. As a cytotoxic compound will suppress growth and decrease the number of cells, the concentration of ATP will decrease, and less light signal will be detected in the well.
Assay Protocol Summary: 1,000 cells in 4 uL of media were dispensed into white, solid bottom 1536-well plates using a Multidrop Combi (Thermo Scientific). The Assay plates were incubated for 16 hours at 37 C with 5% CO2 in assay plates, followed by the addition of 23 nL of DMSO or drug dissolved in DMSO. Each compound was assayed in five concentrations (0.092, 0.46, 2.3, 11.5, and 57.5 uM), using the automated Wako 1536 Pin Tool workstation and incubated at 37 C with 5% CO2 48 hours. 4 uL of ATPlite, the ATP monitoring reagent, was then added to the each well of the assay plates using the Multidrop Combi reagent dispenser followed by incubation for 15 minutes at room temperature. The resulting luminescence was measured using the ViewLux plate reader.
In the case of O=C(O)Cc1ccc(-c2ccccc2)cc1, the “activity change, negative = cytotoxicity” value is reported as 1.8%.
CC(=O)SCC(CC(=O)c1ccc(C)cc1)C(=O)O (stereo not given) was tested, and the “activity change, negative = cytotoxicity” value was 30.1%.
COC(=O)[C@H]1[C@H]2C[C@@H]3c4[nH]c5cc(OC)ccc5c4CCN3C[C@H]2C[C@@H](OC(=O)/C=C/c2cc(OC)c(OC)c(OC)c2)[C@@H]1OC was tested, and the “activity change, negative = cytotoxicity” value was 19.2% [at 25.3 µM].
COC(=O)C1=C(C)NC(C)=C(C(=O)OC)C1c1cccc(NC(=O)NCCCN2CCC(c3cccc(OC)c3)CC2)c1 was tested, and the Potency was 22.4 µM (active).
In the case of O=C(/C=C/c1ccccc1)NCCO, the “activity change, negative = cytotoxicity” value is reported as -23.4%.
With CCCCCCCCCCCCOCCO the “activity change, negative = cytotoxicity” value was -0.376%.
C=CCCCCCCCCC(=O)O was tested, and the “activity change, negative = cytotoxicity” value was 3.68%.
For CN(C)[C@@H]1C(=O)C(C(=O)NCN2CCCC2)=C(O)[C@@]2(O)C(=O)C3=C(O)c4c(O)cccc4[C@@](C)(O)C3C[C@@H]12 (stereo not given in full), the “activity change, negative = cytotoxicity” value was -9.24%.
In the case of CNC(=O)c1c(I)c(NC(=O)CCCCC(=O)Nc2c(I)c(C(=O)O)c(I)c(C(=O)NC)c2I)c(I)c(C(=O)O)c1I, the “activity change, negative = cytotoxicity” value is reported as 1.23%.
For S=c1[nH]c2ccccc2s1, the “activity change, negative = cytotoxicity” value was 3.16% [at 116 µM].
In the case of CC(C(=O)O)c1ccc2c(c1)[nH]c1ccc(Cl)cc12 (stereo not given), the “activity change, negative = cytotoxicity” value is reported as 14.2%.
With CN1CCN(c2cc3c(nn2)Oc2ccccc2N3C)CC1 the “activity change, negative = cytotoxicity” value was -12.3% [at 25.3 µM].
For Nc1cc(-c2ccncc2)c[nH]c1=O, the “activity change, negative = cytotoxicity” value was 6.45%.
With c1ccc2sc(SSc3nc4ccccc4s3)nc2c1 the “activity change, negative = cytotoxicity” value was 1.77% [at 25.3 µM].
Cc1onc(-c2c(F)cccc2Cl)c1C(=O)N[C@@H]1C(=O)N2[C@@H]1SC(C)(C)[C@@H]2C(=O)O was tested, and the “activity change, negative = cytotoxicity” value was -7.67%.
CS(=O)(=O)c1ccc(-n2nc(C(F)(F)F)cc2-c2ccc(F)cc2)cc1 was tested, and the “activity change, negative = cytotoxicity” value was -4.39%.
COC(=O)C1=C(C)NC(C)=C(C(=O)OCC(C)=O)C1c1ccccc1[N+](=O)[O-] (stereo not given) was tested, and the “activity change, negative = cytotoxicity” value was -1.11%.
CC1(C)S[C@@H]2[C@H](NC(=O)[C@H](NC(=O)N3CCN(S(C)(=O)=O)C3=O)c3ccccc3)C(=O)N2[C@H]1C(=O)O was tested, and the “activity change, negative = cytotoxicity” value was 2.92%.
For COC(=O)Nc1nc2ccc(C(=O)C3CC3)cc2[nH]1, the “activity change, negative = cytotoxicity” value was -27%.
With Cc1cc(O)c2ccccc2c1O the “activity change, negative = cytotoxicity” value was 13.7%.
COc1cc(CNC(=O)CCCC/C=C/C(C)C)ccc1O was tested, and the “activity change, negative = cytotoxicity” value was -0.499%.
CN1[C@@H]2CC[C@H]1CC(OC(c1ccccc1)c1ccccc1)C2 (stereo not given in full) was tested, and the “activity change, negative = cytotoxicity” value was 13.8%.
CC1(C)S[C@@H]2[C@H](NC(=O)[C@H](N)c3ccc(O)cc3)C(=O)N2[C@H]1C(=O)O was tested, and the “activity change, negative = cytotoxicity” value was 4.85%.
CN1[C@@H]2CC[C@H]1CC(OC(=O)C(CO)c1ccccc1)C2 (stereo not given in full) was tested, and the “activity change, negative = cytotoxicity” value was 9.15%.
For O=C(O)[C@H](CC(=O)N1C[C@H]2CCCC[C@H]2C1)Cc1ccccc1, the “activity change, negative = cytotoxicity” value was -9.87%.
For C[N+]1(C)[C@@H]2CC(OC(=O)[C@H](CO)c3ccccc3)C[C@H]1[C@@H]1O[C@@H]12 (stereo not given in full), the “activity change, negative = cytotoxicity” value was 24.4%.
COC(=O)C1=C(C)NC(C)=C(C(=O)OCC(C)C)C1c1ccccc1[N+](=O)[O-] (stereo not given) was tested, and the “activity change, negative = cytotoxicity” value was -1.9%.
In the case of Cc1nc2ccccc2n1Cc1ccc(Cl)cc1, the “activity change, negative = cytotoxicity” value is reported as -8.51%.
For O=C(Nc1ccc(C(=O)O)c(O)c1)c1ccccc1, the “activity change, negative = cytotoxicity” value was -7.41%.
CN(CCCOc1ccc(Cc2ccccc2)cc1)CCC(=O)O was tested, and the “activity change, negative = cytotoxicity” value was -9.77%.
With COc1cc(/C=C/C(=O)N2CCN(CC(=O)N3CCCC3)CC2)cc(OC)c1OC the “activity change, negative = cytotoxicity” value was 22.6%.
In the case of CCCCCCOc1ccccc1C(N)=O, the “activity change, negative = cytotoxicity” value is reported as 3.92%.
For NC(=O)C(c1ccccc1)(c1ccccc1)[C@@H]1CCN(CCc2ccc3c(c2)CCO3)C1, the “activity change, negative = cytotoxicity” value was -20.9%.
CO[C@@]1(NC(=O)Cc2cccs2)C(=O)N2C(C(=O)O)=C(COC(N)=O)CS[C@@H]21 was tested, and the “activity change, negative = cytotoxicity” value was 4.58%.
In the case of CCC1C(=O)OCC1Cc1cncn1C (stereo not given), the “activity change, negative = cytotoxicity” value is reported as 2.42%.
For Cc1[nH]cnc1CN1CCc2c(c3ccccc3n2C)C1=O, the “activity change, negative = cytotoxicity” value was -2.65%.
Cc1ccc2c(n1)Oc1ccc(C(C)C(=O)OCC(=O)N(C)C)cc1C2 (stereo not given) was tested, and the Potency was “inactive”.
For COc1cc2c3cc1Oc1cc(ccc1O)C[C@@H]1c4c(cc(OC)c(O)c4Oc4ccc(cc4)C[C@@H]3N(C)CC2)CC[N+]1(C)C, the “activity change, negative = cytotoxicity” value was -5.19%.
With CCCCCCCC/C=C/C(=O)O the “activity change, negative = cytotoxicity” value was 13.6%.
For Nc1ccc(C(=O)O)c(O)c1, the “activity change, negative = cytotoxicity” value was -3.87%.
